{"source": "the supplement of paper PMC6555819", "data": [{"system": "PPARg:RXRa DBDmut IVT, anti-RXR (DBD mutation: RXRa K156A/R161A, NR concentration 270 nM, RXRa partner concentration 90 nM)", "test": "PBM binding z-score (relative to random genomic background probes); higher = stronger binding; sequences stand for … in GC…GCGATTGACAGCGTAGAATGAAGG", "summary_of_the_method": "(§1)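 Custom Agilent 4×180K protein-binding microarrays carried double-stranded probes. Their 34-nt variable regions held direct-repeat seeds, single-nucleotide variants, half-site ablations and random human genomic background sequences. Arrays were incubated 1 h with ligand-free nuclear receptor dimers in PBS pH 7.4, 2% milk, 0.02% Triton X-100, 1 mM DTT, 0.2 mg/mL BSA and 0.4 mg/ml salmon testes DNA. Antibodies against each partner (one per run) detected binding, and scanned fluorescence was regression-normalized. Binding z-scores use random background probes as reference.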", "values": [{"sequence": "TCATATAGGTACATGCTAGGTGAAAGTCCGATCT", "PBM binding z-score": 2.58}, {"sequence": "CGAACTAAGTCAAGGACAGTGAATCTCCGCACGC", "PBM binding z-score": 0.868}, {"sequence": "AATACAGGGTCACTAGGCGAGAGTAGGTACGAAT", "PBM binding z-score": 3.92}, {"sequence": "CGTCCAAGGTCAAAGGTCAGAGAAGAGATGACGG", "PBM binding z-score": 4.12}, {"sequence": "TATAGTTGGTCAAAGGTCACACACTCGAAATGCG", "PBM binding z-score": 2.28}, {"sequence": "TTACCAAGGTGAAAGGTTGTTGATGCACGCCTTG", "PBM binding z-score": 2.7}, {"sequence": "ACTAGCAGGCCAAGTTTGGGTCGCTCAAACAAAG", "PBM binding z-score": 0.683}, {"sequence": "CTCGAAAGGTCGTGCTCAGGTGAGTAGACCAAAC", "PBM binding z-score": 0.641}, {"sequence": "GGAACGAGGGCATTCTAGTTGATAGCATGGCGAT", "PBM binding z-score": 3.02}, {"sequence": "CCAGACAGCTGAAAGGTAACTCAGTCTGGTACGC", "PBM binding z-score": -0.0276}, {"sequence": "CGAACTAGGTCATCCAGAACAGTGAATACATTGA", "PBM binding z-score": 8.45}, {"sequence": "TCTTGTAGATCAGCAGATTAAGAAAGCTGGCCAA", "PBM binding z-score": 1.64}, {"sequence": "ACTATTAGTTGACTTAGGGAAACCGATACGACGC", "PBM binding z-score": 0.323}, {"sequence": "CGAACTGGGTCATTGACAGGACAGTGAATAGTAA", "PBM binding z-score": 7.7}, {"sequence": "TCTCGGAGGACACCAAGGTCAGAGCTTTCCAGAG", "PBM binding z-score": 1.32}, {"sequence": "TCTTGTAGACCAATAGAGGTTAAGAAAGTGCGCT", "PBM binding z-score": 2.08}, {"sequence": "GCTAGTTGGTCAGTAAAAAGTCACACACCGGTCG", "PBM binding z-score": 0.793}, {"sequence": "AGAACGAGGGCAGGCTGAGTTGATAGCAGAGTAG", "PBM binding z-score": 2}, {"sequence": "CCGAGGAGGTTATGGGGCATTCAGGCAACGGTGA", "PBM binding z-score": 0.461}, {"sequence": "CCTAGCAGGCCAATCTGGGTTACTCAAGGCTTGA", "PBM binding z-score": 3.14}, {"sequence": "ACTATTAGTTGACTTAGGGCAAGCGATACGACGC", "PBM binding z-score": 0.209}, {"sequence": "CCTTACGGGGCACTGACAGGTTATAGCATTTGGA", "PBM binding z-score": 1.49}, {"sequence": "ATATGTAGGTTATAGGGTCATTCAGTTTGCGCAT", "PBM binding z-score": 7.51}, {"sequence": "ATCTCTAAGTAACAAGTTCAGTGAAAGAGAGGAC", "PBM binding z-score": 0.199}, {"sequence": "AGTGAAAGTTCATCTAGGTAACGTAAGATATGCT", "PBM binding z-score": 0.529}, {"sequence": "TCTAGTAGATCAATAGAGGTTAAGAAAGTGCGCT", "PBM binding z-score": 1.7}, {"sequence": "CCTACTGGGCCAAGGTTATTGATCAGTCAAAGCA", "PBM binding z-score": 3.46}, {"sequence": "ATATGTAGGTTAATGGTCATTCAGGTTGGTTCGC", "PBM binding z-score": 7.35}, {"sequence": "GATACAGGGTCAGCTAGAGGCCAGTGTATGGAAA", "PBM binding z-score": 0.823}, {"sequence": "TAGCCTAGGTCAGGTCGGGCCAGTATACGCTATA", "PBM binding z-score": 0.315}, {"sequence": "GCCTGTAGATCAAGGTTAAGAAAGACTAAGCTAA", "PBM binding z-score": 0.625}, {"sequence": "CCTATTAGTTAACCATAAGGGCAACCGAAGCTCG", "PBM binding z-score": 0.296}, {"sequence": "TAGCCTAGGTCAGATCGGGCCAGAATACGCTATA", "PBM binding z-score": 0.095}, {"sequence": "CCTGCTAGGTCATGGTCAGATAATCTACAGTATG", "PBM binding z-score": 4.17}, {"sequence": "AGACTGAGGTTAAGATCAGGGAAACAGAATACAT", "PBM binding z-score": 0.0393}, {"sequence": "GGAACGAGGGCATTCGAGTTGGTAGCATGGCGAT", "PBM binding z-score": 3.06}, {"sequence": "TTACCAAGATGAGCTGAGGTCGTTGATCCAACTC", "PBM binding z-score": 0.238}, {"sequence": "TCGGCTAGGTCAGTTGGTCAGCTAACGAGCTGCC", "PBM binding z-score": 1.62}, {"sequence": "TCTTGTAGATCAAGCCGGTTAAGAAAGCCTGAGT", "PBM binding z-score": 1.95}]}, {"system": "PPARg:RXRa IVT, anti-PPARg (NR concentration 270 nM, RXRa partner concentration 90 nM)", "test": "PBM binding z-score (relative to random genomic background probes); higher = stronger binding; sequences stand for … in GC…GCGATTGACAGCGTAGAATGAAGG", "summary_of_the_method": "as §1", "values": [{"sequence": "TCATATAGGTACATGCTAGGTGAAAGTCCGATCT", "PBM binding z-score": 1.73}, {"sequence": "CGAACTAAGTCAAGGACAGTGAATCTCCGCACGC", "PBM binding z-score": 0.214}, {"sequence": "AATACAGGGTCACTAGGCGAGAGTAGGTACGAAT", "PBM binding z-score": 5.14}, {"sequence": "CGTCCAAGGTCAAAGGTCAGAGAAGAGATGACGG", "PBM binding z-score": 6.13}, {"sequence": "TATAGTTGGTCAAAGGTCACACACTCGAAATGCG", "PBM binding z-score": 6.4}, {"sequence": "TTACCAAGGTGAAAGGTTGTTGATGCACGCCTTG", "PBM binding z-score": 4.17}, {"sequence": "ACTAGCAGGCCAAGTTTGGGTCGCTCAAACAAAG", "PBM binding z-score": 0.332}, {"sequence": "CTCGAAAGGTCGTGCTCAGGTGAGTAGACCAAAC", "PBM binding z-score": 1.86}, {"sequence": "GGAACGAGGGCATTCTAGTTGATAGCATGGCGAT", "PBM binding z-score": 2.04}, {"sequence": "CCAGACAGCTGAAAGGTAACTCAGTCTGGTACGC", "PBM binding z-score": -0.495}, {"sequence": "CGAACTAGGTCATCCAGAACAGTGAATACATTGA", "PBM binding z-score": 8.49}, {"sequence": "TCTTGTAGATCAGCAGATTAAGAAAGCTGGCCAA", "PBM binding z-score": -0.0378}, {"sequence": "ACTATTAGTTGACTTAGGGAAACCGATACGACGC", "PBM binding z-score": 0.25}, {"sequence": "CGAACTGGGTCATTGACAGGACAGTGAATAGTAA", "PBM binding z-score": 7.88}, {"sequence": "TCTCGGAGGACACCAAGGTCAGAGCTTTCCAGAG", "PBM binding z-score": 1.11}, {"sequence": "TCTTGTAGACCAATAGAGGTTAAGAAAGTGCGCT", "PBM binding z-score": 1.7}, {"sequence": "GCTAGTTGGTCAGTAAAAAGTCACACACCGGTCG", "PBM binding z-score": 0.0874}, {"sequence": "AGAACGAGGGCAGGCTGAGTTGATAGCAGAGTAG", "PBM binding z-score": 1.53}, {"sequence": "CCGAGGAGGTTATGGGGCATTCAGGCAACGGTGA", "PBM binding z-score": 1.61}, {"sequence": "CCTAGCAGGCCAATCTGGGTTACTCAAGGCTTGA", "PBM binding z-score": 3.29}, {"sequence": "ACTATTAGTTGACTTAGGGCAAGCGATACGACGC", "PBM binding z-score": 0.768}, {"sequence": "CCTTACGGGGCACTGACAGGTTATAGCATTTGGA", "PBM binding z-score": 0.641}, {"sequence": "ATATGTAGGTTATAGGGTCATTCAGTTTGCGCAT", "PBM binding z-score": 7.16}, {"sequence": "ATCTCTAAGTAACAAGTTCAGTGAAAGAGAGGAC", "PBM binding z-score": 0.166}, {"sequence": "AGTGAAAGTTCATCTAGGTAACGTAAGATATGCT", "PBM binding z-score": 3.41}, {"sequence": "TCTAGTAGATCAATAGAGGTTAAGAAAGTGCGCT", "PBM binding z-score": 0.843}, {"sequence": "CCTACTGGGCCAAGGTTATTGATCAGTCAAAGCA", "PBM binding z-score": 3.58}, {"sequence": "ATATGTAGGTTAATGGTCATTCAGGTTGGTTCGC", "PBM binding z-score": 7.31}, {"sequence": "GATACAGGGTCAGCTAGAGGCCAGTGTATGGAAA", "PBM binding z-score": 2.25}, {"sequence": "TAGCCTAGGTCAGGTCGGGCCAGTATACGCTATA", "PBM binding z-score": 1.69}, {"sequence": "GCCTGTAGATCAAGGTTAAGAAAGACTAAGCTAA", "PBM binding z-score": 0.319}, {"sequence": "CCTATTAGTTAACCATAAGGGCAACCGAAGCTCG", "PBM binding z-score": 0.65}, {"sequence": "TAGCCTAGGTCAGATCGGGCCAGAATACGCTATA", "PBM binding z-score": 1.57}, {"sequence": "CCTGCTAGGTCATGGTCAGATAATCTACAGTATG", "PBM binding z-score": 3.84}, {"sequence": "AGACTGAGGTTAAGATCAGGGAAACAGAATACAT", "PBM binding z-score": 0.554}, {"sequence": "GGAACGAGGGCATTCGAGTTGGTAGCATGGCGAT", "PBM binding z-score": 2.06}, {"sequence": "TTACCAAGATGAGCTGAGGTCGTTGATCCAACTC", "PBM binding z-score": 0.101}, {"sequence": "TCGGCTAGGTCAGTTGGTCAGCTAACGAGCTGCC", "PBM binding z-score": 1.9}, {"sequence": "TCTTGTAGATCAAGCCGGTTAAGAAAGCCTGAGT", "PBM binding z-score": 0.218}]}]}
